Screening data as filed in PubChem.
NADH coupling = inhibition of NAD/NADH coupling enzymes, library profiling | coupled PK/LDH NADH assays, four targets | IC50, µM (doses to about 10 µM) | hit rate 0.02% among 65,000 | AID 774;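 active means single-dose screening hits from any of four coupled enzyme assays that gave an IC50 when retested across doses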;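 further: the DPM-DC format reads NADH fluorescence rather than 340 nm absorbance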
PMK inhibit = blocks S. pneumoniae phosphomevalonate kinase; purified PMK, PK/LDH-coupled NADH absorbance 340 nm; inhibition, % at 10 µM; hit rate 0.49% among 65,000;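 active means top-ranked compounds by inhibition in the single 10 µM screen, taking a fixed number of the strongest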
Abs 340nm = absorbance at 340 nm; compound absorbance at 340 nm, fold over control; fold change at 10 µM; 65,000 tested, under 10 active; AID 708;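 active means at 10 µM dose, initial 340 nm absorbance at least 2 fold that of control wells; inactive means change under 2 fold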;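 further: initial absorbance extrapolated from kinetic A340 decline of NADH oxidation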
MK inhibit = blocks S. pneumoniae mevalonate kinase | inhibition, % at 10 µM | AID 555 | hit rate 0.48% among 65,000 | purified MK, PK/LDH-coupled NADH absorbance 340 nm;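 active means ranked among the strongest by inhibition in the single 10 µM screen, a fixed top-ranked set picked for dose follow-up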
Autofluor 339 = intrinsic fluorescence of library compounds, ex339/em460 – biochemical, MLSMR library, data from DPM-DC assay, artefact control, profiling panel | hit rate 5.5% among 65,000 | compound autofluorescence, ex339/em460 nm, NADH buffer; hits give high values; 1 = no-compound wells, NADH background | fluorescence fold increase at 10 µM;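 active means at 10 µM, mean starting fluorescence two-fold or more over control wells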;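 further: signal is the first read of a kinetic run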
DPM-DC inhibit = inhibitors of Streptococcus pneumoniae diphosphomevalonate decarboxylase; purified DPM-DC, PK/LDH coupled NADH fluorescence; calls only at 10 µM; hit rate 0.49% among 65,000; AID 556;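 active means the 320 compounds with the highest percent inhibition in the single-dose primary screen, excluding strongly autofluorescent ones, cut at about 32% in these data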;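 further: kinetic rate of NADH fluorescence loss reporting ADP formed by the decarboxylase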
Numbers stand for hits; n = inactive; x = not tested or not shown; + = active, no number. Sampled rows, rich in hits. Any-hit rate of the full collection: about 6.8%.

SMILES	NADH coupling	PMK inhibit	Abs 340nm	MK inhibit	Autofluor 339	DPM-DC inhibit
COC(=O)c1cc(OC)c(OC)cc1NC(=O)c1ccoc1C	n	n	n	n	3.33	x
O=C(NC1CC1)c1ccc2c(c1)ncn2C1CCCC1	n	28	n	n	n	n
COc1ccc(C)cc1NC(=O)c1cc2cc3ccc(C)cc3nc2o1	n	n	n	n	3.99	x
CNc1nnc(-c2cc3ccccc3oc2=O)s1	n	n	n	n	2.3	n
O=C(Nc1nnc(-c2cccs2)o1)c1cccc(C(F)(F)F)c1	n	n	n	n	n	n
O=C(O)c1ccc(COc2ccc3c4c(c(=O)oc3c2)CCC4)o1	n	n	n	n	3.5	x
Cc1cccc(NC(=O)CSc2nnc(-c3ccc(S(=O)(=O)N4CCOCC4)cc3)n2C)c1	n	n	n	n	n	n
COc1ccc(NC(=O)NCCCN2CCc3ccccc3C2)cc1	n	n	n	n	n	n
O=C(CN1CCc2ccccc2C1)N1CCN(S(=O)(=O)c2ccccc2)CC1	n	n	n	n	n	n
CC(CCc1ccccc1)NC(=O)CSc1nc(N)cc(N)n1 (stereo not given)	n	n	n	n	n	n
CCN(CC)C(=O)C1CCCN(Cc2ccc(OC)c(C)c2)C1 (stereo not given)	n	n	n	51	n	n
Cc1ccc(NC(=O)c2cccc(N3C(=O)CCC3=O)c2)nc1	n	n	n	n	n	n
CCN1CCN(C(=O)Nc2cccc3ccccc23)CC1	n	n	n	n	n	n
O=C(NC1CCCCCC1)C1CC(=O)N(Cc2ccccc2)C1 (stereo not given)	n	n	n	n	n	n
COc1ccc(CCNC(=O)CSc2nnc(-c3ccc(F)cc3)o2)cc1OC	n	n	n	n	n	n
CC1=C(C(=O)N2CCOCC2)C(c2ccsc2)C2=C(CCCC2=O)N1 (stereo not given)	n	n	n	n	2.9	x
CC(=O)COc1ccc2c3c(c(=O)oc2c1)CCCC3	n	n	n	n	3.9	x
CCOc1nc(-c2ccc(C)cc2)ccc1-c1noc(-c2cccnc2)n1	n	n	n	n	3	n
COc1ccc(N2CCN(c3cc(C)c4ccc(O)cc4n3)CC2)cc1	n	n	n	n	2.1	x
CC1=CC(C)(C)Nc2ccc(C)cc21	n	n	n	n	2.58	n
CCCCC(C(=O)NCCC(C)C)N(CCCN1CCOCC1)C(=O)c1snc(C(N)=O)c1N (stereo not given)	n	n	n	n	2.1	n
CCOC(=O)C(O)(C1C(=O)CC(C)(C)CC1=O)C(F)(F)F (stereo not given)	n	n	n	n	n	n
CCOc1cc(S(=O)(=O)NCc2ccccc2)ccc1F	n	n	n	n	n	n
Cc1ccccc1Cc1c(C)nc2c(C(=O)NCc3ccco3)cnn2c1C	n	n	n	n	3.3	n
CC1(C)Cc2ccccc2-c2nc(NCCO)n(-c3ccccc3)c(=O)c21	n	n	n	n	2.2	x
SMILES	NADH coupling	PMK inhibit	Abs 340nm	MK inhibit	Autofluor 339	DPM-DC inhibit
O=C(NCCN1CCOCC1)c1ccc2c(c1)ncn2C1CCCCC1	n	n	n	n	n	n
CC(CN1CCCCC1)OC(=O)c1ccc(Cl)cc1 (stereo not given)	n	n	n	n	n	n
Cc1cccc(C2Nc3ccccc3C(=O)N2CCc2ccccc2)n1 (stereo not given)	n	n	n	n	2.18	x
O=C(Nc1ccc2c(c1)OCO2)N1CCN(C(=O)C2CCCO2)CC1 (stereo not given)	n	n	n	n	n	n
Nc1c(C(=O)NC2CCCC2)sc2nc(-c3cccs3)ccc12	n	n	n	n	2.75	+
CC1CC(C)CN(S(=O)(=O)c2ccc(C(=O)Nc3nnc(-c4cccs4)o3)cc2)C1 (stereo not given)	n	n	n	n	3.8	x
COc1ccc(-c2csc(N(CC3CCCO3)C(=O)c3ccco3)n2)cc1 (stereo not given)	n	n	n	n	2.7	n
c1csc(C2C3=C(Nc4ncnn42)c2ccccc2OC3)c1 (stereo not given)	n	n	n	n	2.3	n
O=C(CC(C(=O)O)N1CCOCC1)Nc1ccc(Cl)cc1 (stereo not given)	n	n	n	n	n	n
CCOc1cc2c(C#N)c(N3CCOCC3)nc(N)c2c(N)n1	n	n	n	n	5.1	x
Cc1nnc(NC(=O)C(C)Oc2ccc3c(C)cc(=O)oc3c2)s1 (stereo not given)	n	n	n	n	n	n
CC1(C)CC(C)(O)P(=O)(c2ccccc2)O1 (stereo not given)	n	30.0	n	n	n	n
Cc1cc(C(F)(F)F)nc(NCc2cccnc2)n1	n	n	n	n	n	n
CCNc1cc2oc(=O)c(CN3CCOCC3)c(C)c2cc1C	n	n	n	n	2.24	x
CCOc1nc(C)ccc1-c1noc(-c2ccncc2)n1	n	n	n	n	n	n
c1ccc(C(c2nnnn2C2CCCC2)N2CCCCCC2)nc1 (stereo not given)	n	n	n	n	n	n
CCc1cc2c(NCCN3CCCCC3)ncnc2s1	n	n	n	n	n	n
CSc1nnc(-c2ccc(O)cc2)n1C	n	n	n	n	n	n
Cn1cccc1Cc1nnc(SCC(=O)NCC2CCCO2)n1-c1ccc(F)cc1 (stereo not given)	n	n	n	n	n	n
CC1CN(c2cc3nccnc3cc2F)CC(C)O1 (stereo not given)	n	n	n	n	n	n
COc1cc(C2C(C#N)=C(C)NC3=C2C(=O)CC(C)(C)C3)cc(OC)c1O (stereo not given)	n	n	n	n	n	+
c1ccc(-c2nc(NC3CC3)nc(-n3ccnc3)n2)cc1	n	n	n	n	n	n
CCc1nc2c(c(=O)[nH]1)C1(CCCC1)Cc1ccccc1-2	n	n	n	n	n	n
O=C(NCc1ccco1)C1CCN(c2ccc(N3CCOCC3)nn2)CC1	n	n	n	n	2.5	x
Cc1cccc(N(CC(=O)NC2CCCCC2)C(=O)c2c(C)noc2C)c1	n	n	n	n	n	n
CCOc1ccc2nc(NCCCNS(=O)(=O)c3ccccc3)c(C#N)cc2c1	n	n	n	n	2.32	n
O=C(O)C1CCN(C(=O)COc2ccc3c4c(c(=O)oc3c2)CCC4)CC1	n	n	n	n	3.18	n
O=C(CN1C(=O)C2CC=CCC2C1=O)Nc1nc2ccccc2[nH]1 (stereo not given)	n	n	n	n	n	n
COc1cc(C(=O)N2CCN(c3ncnc4sc(C)c(C)c34)CC2)cc(OC)c1OC	n	n	n	n	n	n
